Methyltransferases = Primary Screen for Target Class Profiling of Small Molecule Inhibitors of Methyltransferases; purified enzyme, MTase-Glo SAH luminescence; hits give low values; calls only at 40 µM; 25,000 compounds, 3.9% hits; AID 1745853, 2022; call rule not given here
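Each enzyme was assayed with SAM and its substrate. SAH formation detected by MTase-Glo luminescence; single-point 40 uM screen[…].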
MTase-Glo ctr = inhibits MTase-Glo coupling enzymes without methyltransferase. shares compounds with Methyltransferases. 180 compounds, 6% hits. MTase-Glo coupled enzymes, SAH conversion luminescence, no MTase. Potency, µM (highest dose often 57.3 µM), most hits filed as inhibitors; active = well fitted inhibition curve with a large enough effect
Calls only; n = inactive; u = inconclusive; + = active, no number. This is one part of a sample in which hits are shown more often than they occur.

SMILES	Methyltransferases	others
COc1ccc(-c2cc3c(cn2)CN(C)CCN3)cn1	+	MTase-Glo ctr=n
CCCNC(=O)N1Cc2ccccc2-n2cccc2C1c1cccs1 (configuration not stated)	n
CCCCN1[C@@H]2CC[C@H]1CC(OC(c1ccc(F)cc1)c1ccc(F)cc1)C2 (some centres not stated)	+
CCOc1ccccc1NC(=O)N1Cc2c(C)cc(C)nc2-n2cccc2C1c1ccc(F)cc1 (configuration not stated)	n
CCOc1ccc(C2c3cccn3-c3ccccc3CN2C(=O)NCc2cccc(OC)c2)cc1 (configuration not stated)	n
COCCCNC(=O)N1Cc2ccccc2-n2cccc2C1c1ccc(C(C)C)cc1 (configuration not stated)	n
COC1CCCC(C)OC(=O)Cc2cc(O)cc(O)c2C(=O)C1 (configuration not stated)	n
COc1ccccc1-c1cc([C@H]2CN3CC[C@H]2C[C@@H]3CNC(=O)N2CCOCC2)n(C)n1	n
Cc1ccccc1C1c2cccn2-c2ccccc2CN1C(=O)Nc1ccccc1F (configuration not stated)	n
CC1c2cccn2-c2ccccc2CN1C(=O)Nc1cccc2c1CCCC2 (configuration not stated)	n
CNC1CCc2ccccc21 (configuration not stated)	+	MTase-Glo ctr=n
COC(=O)c1cccc(NC(=O)N2Cc3ccccc3-n3cccc3C2c2cc(F)cc(F)c2)c1 (configuration not stated)	n
O=C(NCc1ccco1)N1Cc2ccccc2-n2cccc2C1c1ccc(Cl)cc1 (configuration not stated)	n
CCOC(=O)c1cccc(NC(=O)N2Cc3ccccc3-n3cccc3C2c2ccc(SC)cc2)c1 (configuration not stated)	n
COc1ccc(C2c3cccn3-c3ccccc3CN2C(=O)Nc2ccc3c(c2)OCCO3)cc1 (configuration not stated)	n
CCOCCCNC(=O)N1Cc2ccccc2-n2cccc2C1CC (configuration not stated)	n
CS(=O)(=O)NC[C@H]1C[C@@H]2CCN1C[C@@H]2CN1CCc2ccccc2C1	n
COC(=O)CCNC(=O)N1Cc2ccccc2-n2cccc2C1c1ccccc1Cl (configuration not stated)	n
CCc1ccc(C2c3cccn3-c3ccccc3CN2C(=O)Nc2ccccc2F)cc1 (configuration not stated)	n
C=C[C@H]1CN2CC[C@H]1C[C@@H]2[C@@H](O)c1ccnc2ccccc12	n
O=C(Nc1ccc(F)cc1)N1Cc2ccccc2-n2cccc2C1c1ccc(F)cc1 (configuration not stated)	n
CCCN(CCC)[C@@H]1CCc2cccc(O)c2C1	n
COc1ccccc1NC(=O)N1Cc2ccccc2-n2cccc2C1c1ccc(OC)c(OC)c1 (configuration not stated)	n
CCc1ccc(C2c3cccn3-c3ccccc3CN2C(=O)NCc2ccccc2)cc1 (configuration not stated)	n
Cc1ccccc1C1c2cccn2-c2ccccc2CN1C(=O)Nc1cccc(Cl)c1 (configuration not stated)	n
SMILES	Methyltransferases	others
COc1ccc(CNC(=O)/C=C/c2ccc3[nH]cc(CCN(C)C)c3c2)cc1	+
Cc1ccc(C2c3cccn3-c3ccccc3CN2C(=O)Nc2cccc(Br)c2)cc1 (configuration not stated)	n
COCCCNC(=O)N1Cc2ccccc2-n2cccc2C1c1ccc(SC)cc1 (configuration not stated)	n
COc1ccc(C2c3cccn3-c3ccccc3CN2C(=O)Nc2ccc(F)c(Cl)c2)cc1OC (configuration not stated)	n
CCOC(=O)c1ccc(NC(=O)N2Cc3ccccc3-n3cccc3C2C)cc1 (configuration not stated)	n
CC(=O)NC[C@H]1C[C@@H]2CCN1C[C@@H]2c1cc(-c2ccc3ccccc3c2)nn1C	+	MTase-Glo ctr=u
COc1ccc(C2c3cccn3-c3ccccc3CN2C(=O)NCCc2ccccc2)cc1 (configuration not stated)	n
O=C(Nc1ccc(F)cc1)N1Cc2ccccc2-n2cccc2C1c1cccs1 (configuration not stated)	n
CCCN(CCC)[C@@H]1CCc2ccc3[nH]c(C#N)cc3c2C1	+
CCOc1ccc(C2c3cccn3-c3ccccc3CN2C(=O)NCc2ccc(C)cc2)cc1 (configuration not stated)	n
COc1ccc(C)cc1NC(=O)N1Cc2ccccc2-n2cccc2C1C(C)C (configuration not stated)	n
COc1cccc(NC(=O)N2Cc3ccccc3-n3cccc3C2c2ccc(C)cc2)c1 (configuration not stated)	n
C=C[C@H]1CN2CC[C@H]1C[C@@H]2CNC(=O)Nc1ccc(Br)cc1	+	MTase-Glo ctr=n
COCCCNC(=O)N1Cc2ccccc2-n2cccc2C1c1ccc(Cl)cc1 (configuration not stated)	n
Cc1ccccc1C1c2cccn2-c2ccccc2CN1C(=O)NCc1ccccc1 (configuration not stated)	n
CC1CCN(CC2CCCCCN2C(=O)Cc2ccccc2)CC1 (configuration not stated)	n

Assay outcomes as filed in PubChem BioAssay.
